From PubChem
Sampled rows, rich in hits. Any-hit rate of the full collection: about 3.5%.
FBW7 activator = FBW7 E3 ligase activators, primary screen, biochemical, AlphaScreen, human; AlphaScreen FBW7–phospho-cyclin E peptide binding, activator screen; normalized activity (activation), % at 26.1 µM; 650,000 compounds, 0.13% hits; AID 1259310, 2017; in the data active = normalized activity above about 1.9%;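 also: purified mutant Fbw7 with reduced substrate affinity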
GPR151 activ = activators of human GPR151, primary screen, cell-based, PathHunter beta-arrestin, luminescence; PathHunter beta-arrestin GPR151 cells; activation, % at 11.2 µM; G-protein coupled receptor 151 (Homo sapiens), Q8TDV0; 650,000 compounds, 1% hits; in the data active = activation above about 4.9%;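 also: 0% = median of compound wells and 100% = cells with positive control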
Target sequence (Q8TDV0 whole entry, looked up): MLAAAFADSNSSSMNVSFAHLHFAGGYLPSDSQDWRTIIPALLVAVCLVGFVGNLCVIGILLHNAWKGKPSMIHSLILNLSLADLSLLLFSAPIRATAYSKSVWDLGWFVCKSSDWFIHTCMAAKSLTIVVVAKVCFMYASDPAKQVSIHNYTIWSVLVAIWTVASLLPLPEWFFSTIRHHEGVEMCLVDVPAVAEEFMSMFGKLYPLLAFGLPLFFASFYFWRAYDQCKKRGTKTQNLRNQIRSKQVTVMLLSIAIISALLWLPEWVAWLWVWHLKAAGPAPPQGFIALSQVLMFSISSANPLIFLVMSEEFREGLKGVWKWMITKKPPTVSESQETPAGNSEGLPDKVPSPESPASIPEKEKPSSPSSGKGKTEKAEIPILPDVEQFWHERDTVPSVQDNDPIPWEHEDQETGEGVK
TEAD-YAP block = TEAD-YAP interaction inhibition, primary screen, TEAD-YAP interaction inhibitor project, luminescence, HEK-TIYL cells; TEAD-Gal4/YAP UAS-luciferase luminescence; inhibition, % at 9.12 µM; 640,000 compounds, 1.4% hits; in the data active = inhibition above about 32%;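 also: 0% = median of test compound wells and 100% = reference inhibitor wells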
MITF inh = MITF inhibitors, primary screen, biochemical, AlphaScreen, human | Microphthalmia-associated transcription factor (Homo sapiens), O75030 | AlphaScreen MITF homodimerization, bead proximity signal | inhibition, % at 2.6 µM | 650,000 compounds, 0.91% hits | AID 1259374, 2018; in the data active = inhibition above about 50%;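 also: 0% = vehicle wells with protein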
MITF confirm = MITF inhibitors, retest of hits, confirmation, biochemical, AlphaScreen, triplicate | inhibition, % at 2.6 µM | AID 1259372, 2018 | 4,700 compounds, 16% hits | shares compounds with MITF inh | AlphaScreen MITF homodimerization, biotin/His-MITF beads;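 active = inhibition above a cutoff derived from the DMSO control wells, cut at about 28% in these data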;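 also: 0% = MITF dimer wells with DMSO only; inhibitors lower the bead chemiluminescence by keeping MITF from dimerizing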
AlphaScreen DR = AlphaScreen optical interference compounds, dose response, counter-screen, biochemical, HTS; shares compounds with MITF inh; AlphaScreen optical interference counterscreen, cell-free; IC50, µM; 480 compounds, 6% hits; call rule not given here
AS interf ctr = AlphaScreen optical interference compounds, counter-screen for MITF inhibitor project, biochemical, triplicate. shares compounds with MITF inh. 4,700 compounds, 7.6% hits. LysRS AlphaScreen counterscreen, signal interference. inhibition, % at 2.6 µM;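 active = inhibition above a cutoff derived from the DMSO control wells, cut at about 30% in these data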
An asterisk follows results filed as active; · = no result given.

SMILES	FBW7 activator	GPR151 activ	TEAD-YAP block	MITF inh	MITF confirm	AS interf ctr	others
Cc1cccc(C2=N/C(=C\c3ccccc3C(F)(F)F)C(=O)O2)c1	0	1	-4	0	·	·
O=C(Nc1nc2ccc(Cl)cc2s1)c1cccc(Oc2ccccc2)c1	0	1	-1	74*	1	7
Clc1ccc(CN2CCN(C3CC4CCC3C4)CC2)cc1 (stereo unspecified)	0	0	-9	79*	16	18
CCOC(=O)N1CCN(Cc2ccc3c(c2)CN(C(=O)C2CNC(=O)C2)CCO3)CC1 (stereo unspecified)	0	2	1	61*	17	14
CCCN(CCC)S(=O)(=O)c1ccc(C(=O)Nc2sc3c(c2C(N)=O)CCN(CC)C3)cc1	0	1	0	71*	-2	-4
COc1ccccc1CNc1nc2cc(OC)c(OC)cc2c2nc(-c3cccnc3)nn12	0	1	-1	2	·	·
O=C(c1cccnc1)N1CCN(Cc2cccc3ccccc23)CC1	-1	0	-4	51*	-12	-8
CCn1c2ccccc2c2cc(CN3CCN(Cc4ccc(OC)c(Br)c4)CC3)ccc21	-1	0	1	60*	14	19
CCCCCCNC(=O)CC(=O)Nc1ccccc1C(=O)O	0	-2	3	10	·	·
CC(C)(C)C(=O)COC(=O)c1cccc(N2C(=O)c3ccccc3C2=O)c1	0	0	1	53*	7	-2
O=[N+]([O-])c1cccc(P(=O)(c2cccc([N+](=O)[O-])c2)N2CCOCC2)c1	0	0	-4	51*	-6	-5
Cc1cccc(CC(=O)NCC(c2ccsc2)N2CCOCC2)c1 (stereo unspecified)	0	-1	0	9	·	·
O=C(CNC1CCCCC1)NC(c1ccccc1)c1ccccc1	0	1	-1	52*	12	9
CCOC(=O)C1=C(C)N=c2s/c(=C\c3ccc(OC)c(O)c3)c(=O)n2C1c1ccc(Cl)cc1 (stereo unspecified)	0	0	5	14	·	·
O=C(NCCN1CCOCC1)c1cc(Cc2cccc3ccccc23)no1	0	1	-30	-21	·	·
Clc1cc(Br)ccc1OCCCCn1ccnc1	0	0	-8	74*	2	6
CC(=O)c1c(OC(=O)c2ccc(Cl)cc2)ccc2c(C)cc(=O)oc12	0	0	1	-5	·	·
Cc1ccc(N2C(=O)C3C(C2=O)C2(CO)C=CC3(C)O2)cc1[N+](=O)[O-] (stereo unspecified)	0	1	7	53*	43*	5	AlphaScreen DR=>6.5
Cc1cc(C(=O)Nc2ccc(I)c(C)n2)ccc1[N+](=O)[O-]	0	0	-28	19	·	·
COc1cccc(N2CCN(C(=O)CN3C(=O)C4C5C=CC(C5)C4C3=O)CC2)c1 (stereo unspecified)	0	-1	-6	7	·	·
CC(C)(C)C1=Nc2ccccc2NC(=O)C1	0	0	-4	13	·	·
CN1CCN(CCOc2ccc(C(=O)c3ccccc3)cc2)CC1	1	3	-17	81*	3	0
COc1ccc(CN2CCN(Cc3c[nH]c4ccccc34)CC2)c(OC)c1OC	0	0	3	62*	6	7
O=C1C2C3C=CC(C3)C2C(=O)N1c1ccc(Oc2ccccc2)c(Cl)c1 (stereo unspecified)	0	1	18	6	·	·
O=C1C(=O)N(Cc2ccc(Cl)c(Cl)c2)c2ccc([N+](=O)[O-])cc21	0	2	8	-4	·	·
SMILES	FBW7 activator	GPR151 activ	TEAD-YAP block	MITF inh	MITF confirm	AS interf ctr	others
CCOc1ccc(NC(=O)CSc2nnc(-c3ccncc3)n2CCCN(C)C)cc1	0	-1	3	53*	9	9
CC(=O)Nc1ccc(C(=O)NC(CC(=O)O)c2cccc([N+](=O)[O-])c2)cc1 (stereo unspecified)	0	1	7	60*	-2	1
O=[N+]([O-])c1ccc(-c2nsc3c(N4CCN(Cc5cccnc5)CC4)ncnc23)cc1	0	0	-14	13	·	·
CCOC(=O)c1c(NC(=O)C(C)Sc2nnc(CNC(=O)c3ccc([N+](=O)[O-])cc3)n2-c2ccc(F)cc2)sc2c1CCC2 (stereo unspecified)	0	4	-5	-13	·	·
CCN(CC)CCN1CCN(c2ccnc3c(-c4ccco4)cnn23)CC1	-2	2	-15	55*	8	13
CCN(CC)CCN(C)Cc1ccc(F)cc1F	0	0	7	57*	-2	-6
CCSc1nc2sccn2c(=O)c1C(=O)NCc1ncc(C(F)(F)F)cc1Cl	0	0	11	20	·	·
COc1cccc(C2C(C(=O)Nc3ccccc3F)=C(C)NC3=C2C(=O)CCC3)c1OC (stereo unspecified)	0	1	12	14	·	·
COc1cccc(NC2=C(Cl)C(=O)N(c3ccc(C)cc3)C2=O)c1	0	-1	4	11	·	·
O=C(CN1CCCCCC1)Nc1ccc(N2CCCC2)cc1	0	0	-21	53*	7	25
Cc1ccc(C(=O)O)cc1NC(=O)c1ccc(Br)cc1	0	1	1	-9	·	·
CCOC(=O)C1CCCN(C(=O)c2cc3c(=O)[nH]c4ccccc4c3n2C)C1 (stereo unspecified)	0	-1	6	11	·	·
CN(Cc1ccco1)S(=O)(=O)c1ccc2[nH]cc(C(=O)O)c(=O)c2c1	0	1	-1	54*	30*	5	AlphaScreen DR=>6.5
CCN(CC)CC(O)CN1CCN(S(=O)(=O)c2ccc(Cl)cc2)CC1 (stereo unspecified)	0	0	6	61*	8	7
O=C(Nc1ccc(-n2cccn2)cc1)C1CCN(C2Cc3ccccc3C2)CC1	0	0	-11	-4	·	·
O=[N+]([O-])c1cccc(CN2CCN(S(=O)(=O)c3ccccc3)CC2)c1	0	0	3	70*	15	14
COc1ccccc1NC(=O)N1CCC(O)(c2ccc3c(c2)OCO3)CC1	0	1	12	10	·	·
CCN(CC)C(=O)CN1CCCC(c2ncncc2S(C)(=O)=O)C1 (stereo unspecified)	0	0	-3	64*	9	11
Nc1nc2cc3sc(N)nc3cc2s1	0	0	-11	-4	·	·
